Screening data from PubChem BioAssay.
FLuc inh = inhibitors of firefly luciferase. P08659. purified firefly luciferase, luminescence, 8 min. Potency, µM (highest dose often 57.1 µM), most hits filed as inhibitors. actives 2.2% (n = 72,000); note: nearly all actives have a fitted effect of over 40% in size
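Firefly luciferase (PKLight detection mix) with 10 uM ATP in pH 7.2 imidazole buffer (KCl, MgCl2, Tween 20, BSA). Compounds tested across a concentration series (qHTS). Luminescence read after 8 min at ambient temperature.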
HEK293 cAMP ctrl = parental HEK293 cAMP activation (counter-screen); Potency, µM (highest dose often 57.1 µM), most hits filed as activators; parental HEK293 CNG cAMP sensor, membrane potential fluorescence; actives 2.5% (n = 73,000); note: nearly all actives have a fitted effect of over 55% in size
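Parental HEK 293 cells stably expressing a modified CNG channel (no TSHR) report cAMP rise as membrane depolarization. Membrane potential dye with 100 uM RO 20-1724 was loaded for 60 min at room temperature, then compound added for 30 min; fluorescence read at 590 nm.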
Tau fil binding = binds recombinant human tau filaments; P10636; recombinant tau filaments, thioflavin S fluorescence, 15 h; filaments grown with octadecylsulfate alongside compound; Potency, µM (highest dose often 57.1 µM); actives 2% (n = 71,000); AID 596;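 note: actives lower thioflavin S fluorescence by blocking filaments or displacing dye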
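Tau 2 uM in ThS buffer dispensed; compound added; 60 uM ODS added (finals 1 uM tau, 30 uM ODS); 15 h 37 C; fluor ex450/em510.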
15-hLO inh = 15-hLO (ALOX15) enzyme inhibition; actives 1.4% (n = 74,000); purified 15hLO-1, xylenol orange hydroperoxide absorbance; P16050; AID 887; Potency, µM (series often up to 57.1 µM), actives largely listed as inhibitors; note: nearly all actives have a fitted effect of over 55% in size
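Readout: Fe(III)-xylenol orange absorbance, 573-to-405 nm ratio as reaction progress. Enzyme 40 nM purified human 15hLO-1, substrate 50 uM arachidonic acid, 6 min RT after 15 min compound preincubation; Hepes pH 7.5 buffer with Triton X-100.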
TSHR ag = TSH receptor (human) agonism; Potency, µM (highest dose often 57.1 µM), usual class: activators; P16473; HEK293-CNG-TSHR cells (CNG channel as cAMP sensor), membrane potential dye, cAMP; actives 0.48% (n = 73,000); AID 926; active = well fitted activation curve with a large enough effect in the main read-out, with a control signal flat, not every such curve was filed as active; inconclusive = small, poorly fitted or top-dose-only effect, or a change in a side signal; inactive = no such curve, though single readings can be large or run the other way; reference of the percent scale not stated here;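 note: the control signal comes from parental cells without the receptor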
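HEK 293 cells stably expressing TSHR and a modified CNG channel, with CNG-only parental cells as counterscreen, were preloaded 60 min at room temperature with membrane potential dye containing 100 uM RO 20-1724. Compound exposure was 30 min, and depolarization was read as fluorescence at 590 nm.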
Bst PK mod = modulators of Bacillus stearothermophilus pyruvate kinase | actives 1.2% (n = 51,000) | purified pyruvate kinase, luminescence ATP production; ribose 5-phosphate activator present at AC10 | Potency, µM | AID 361; in the data active = potency below about 11 µM; inconclusive = mostly about 12 µM to 25 µM;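 the screen sought inhibitors and activators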
Hits are given with their value; i = inactive; ? = inconclusive; nt = no result shown; [ ] = another dose, or the depositor's remark. Sampled rows, rich in hits. Any-hit rate of the full collection: about 7.8%. Unless noted, calls come from the whole dose curve; as a rule, active = well fitted curve in the direction sought with a large enough effect; inconclusive = small, poorly fitted or top-dose-only effect, or another doubt; inactive = no such curve, though single readings can be large; an effect the other way counts as inactive or inconclusive.

SMILES	FLuc inh	HEK293 cAMP ctrl	Tau fil binding	15-hLO inh	TSHR ag	Bst PK mod
Cc1cc(C)n(-c2ccn(Cc3ccc(Cl)cc3Cl)c(=O)n2)n1	i	16µM	i	i	?	?
Cc1cc([C@](C)(N)C(=O)O)ccc1P(=O)(O)O	25.1µM	i	i	i	i	nt
COC(=O)C1=C(C)N(C)C(C)=C(C(=O)OC)C1c1ccc(F)c(Br)c1	i	32µM	i	i	?	nt
C=C[C@]1(C)CC(=O)[C@@]2(O)[C@@]3(C)C(O)CCC(C)(C)C3C(O)C(OC(C)=O)[C@@]2(C)O1 (stereo partly drawn)	nt	nt	nt	i	nt	nt
Cc1noc(C)c1-c1nc(NCc2cccs2)c2ccccc2n1	i[2.29 µM]	?	i	12.6µM	?	nt
CCOC(=O)N/N=C1/C[C@@H](O)[C@@H](O)[C@@H]2[C@@H]3C(=O)N([C@@H](C)c4ccccc4)C(=O)[C@H]3CC[C@@H]12	i[11.4 µM]	i[11.4 µM]	nt	i[11.4 µM]	i[11.4 µM]	nt
O=C(CSc1nnc(-c2ccco2)n1Cc1ccccc1)c1ccc(F)cc1	i	25µM	i	?	?	i
CC(C)CCNC(=O)C1CCN(S(=O)(=O)c2ccc3c(c2)CCC(=O)N3)CC1	i	6.3µM	i	i	?	nt
O=C(OCC(=O)N1CCN(C(=O)c2ccco2)CC1)c1cc(-c2ccc(F)cc2)nc2ccccc12	?	i	i	i	i	2.11
CC(=O)N1CC=CC1(CC(C)C)C(=O)O (stereo not drawn)	nt	i	i	i	i	nt
COc1ccc(C(=O)c2oc3ccccc3c2N)cc1	i	i	13µM	i	i	?
CCOc1ccc(N2Cc3ccccc3C2)cc1	10µM	i	16µM	i	i	nt
Nc1nc(Cc2ccccc2)nc(Cc2ccccc2)c1-c1ccccc1	i[11.4 µM]	i[11.4 µM]	i[11.4 µM]	i[11.4 µM]	i[11.4 µM]	nt
COC(=O)c1sc(NC(=O)Cc2cccs2)nc1C	i	i	i	i	i	i
CCOC(=O)c1ccc(NC(=O)N2CCc3ccccc32)cc1	4µM	i	i	i	i	i
O=C1C(C=NCc2cccnc2)=C(O)c2ccccc21	10µM	i[11.4 µM]	?	i[11.4 µM]	i[11.4 µM]	nt
COCCn1c(C(=O)N2CCCC2)cc2c1C[C@H]1CN(C(=O)c3ccccc3)[C@@](Cc3ccc(OC)cc3)(C(=O)OC)[C@@H]21	nt	?	i	nt	?	nt
COc1cc2nc(NCCN3CCOCC3)n3nc(-c4ccccc4)nc3c2cc1OC	i	i	i	i	i[11.4 µM]	i
O=C(Oc1ccccc1)N1CCC[C@@]2(CCN(c3ccccc3)C2)C1	i[11.4 µM]	i	i	i	i	nt
COCCn1c(C)cc(C(=O)COC(=O)c2c(C)nn(Cc3ccccc3)c2C)c1C	i	?	i	?	?	i
O=C(Nc1ccon1)c1ccc2c(c1)OCO2	i	i	i	i	i	i
C=CCn1c(SCC(=O)/C(C#N)=C(\C)N)nnc1C1CCCCC1	i	i	i	i	i	i
CC(NC(=O)NC1CCCCC1)C(c1cccs1)N1CCN(C)CC1 (stereo not drawn)	i	i	i	i	i	nt
CC(C)[C@@H](OCc1ccccc1)[C@H](C)/C=N\OC[C@@H](O)[C@@H]1O[C@@H]2OC(C)(C)O[C@@H]2[C@H]1O	i[11.4 µM]	i[11.4 µM]	nt	i[11.4 µM]	i[11.4 µM]	nt
COC(=O)c1cc(Cc2ccc(N)c(C(=O)OC)c2)ccc1N	i	?	?	25µM	?	nt
SMILES	FLuc inh	HEK293 cAMP ctrl	Tau fil binding	15-hLO inh	TSHR ag	Bst PK mod
CC1=CC(C)(C)N2C(=O)C3(C(C#N)=C(N)Oc4cc(O)ccc43)c3cccc1c32 (stereo not drawn)	i	i	4µM	i	i	i
CC(C)CC(/C(O)=C(\C#N)c1nc2ccccc2[nH]1)N1C(=O)c2ccccc2C1=O (stereo not drawn)	i	i	12.6µM	i	i	nt
c1ccc(C(c2ccccc2)N2CCCC3(CCNCC3)C2)cc1	i[11.4 µM]	i	i	?	i	nt
CCC/C=C/C1C(=O)C2OC2C2(OCC(CC)(CC)CO2)C1CO (stereo not drawn)	nt	i[11.4 µM]	nt	i[11.4 µM]	i[11.4 µM]	nt
c1ccc(-c2cn3nc(-c4ccccc4)sc3n2)cc1	0.13µM	i	i	i	i	nt
Nn1c(SCC(=O)NC2CCCCC2)nnc1-c1ccccc1	i	i	i	i	i	i
CCC(C)n1c(-c2cccs2)nc2nc3ccccc3nc21 (stereo not drawn)	i	i	13µM	i	i	i
